KCNQ2 pot = potentiators of rat KCNQ2 potassium channel; AID 2239; 310,000 tested, 0.54% active; CHO-K1 KCNQ2, FluxOR thallium flux fluorescence; hits give high values; O88943; B-score at 10 µM;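 active = fluorescence ratio B-score at least 3 SD of library B-scores, with initial fluorescence B-score within 3 of them, cut at about 5.3 in these data; same plate scores as AID 2156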;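 also: B-score of peak minus minimum over baseline fluorescence ratio after K+ and Tl+ stimulus; positive B-score means potentiation of KCNQ2 with more thallium influx and brighter signal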
Target sequence (O88943 whole entry, looked up): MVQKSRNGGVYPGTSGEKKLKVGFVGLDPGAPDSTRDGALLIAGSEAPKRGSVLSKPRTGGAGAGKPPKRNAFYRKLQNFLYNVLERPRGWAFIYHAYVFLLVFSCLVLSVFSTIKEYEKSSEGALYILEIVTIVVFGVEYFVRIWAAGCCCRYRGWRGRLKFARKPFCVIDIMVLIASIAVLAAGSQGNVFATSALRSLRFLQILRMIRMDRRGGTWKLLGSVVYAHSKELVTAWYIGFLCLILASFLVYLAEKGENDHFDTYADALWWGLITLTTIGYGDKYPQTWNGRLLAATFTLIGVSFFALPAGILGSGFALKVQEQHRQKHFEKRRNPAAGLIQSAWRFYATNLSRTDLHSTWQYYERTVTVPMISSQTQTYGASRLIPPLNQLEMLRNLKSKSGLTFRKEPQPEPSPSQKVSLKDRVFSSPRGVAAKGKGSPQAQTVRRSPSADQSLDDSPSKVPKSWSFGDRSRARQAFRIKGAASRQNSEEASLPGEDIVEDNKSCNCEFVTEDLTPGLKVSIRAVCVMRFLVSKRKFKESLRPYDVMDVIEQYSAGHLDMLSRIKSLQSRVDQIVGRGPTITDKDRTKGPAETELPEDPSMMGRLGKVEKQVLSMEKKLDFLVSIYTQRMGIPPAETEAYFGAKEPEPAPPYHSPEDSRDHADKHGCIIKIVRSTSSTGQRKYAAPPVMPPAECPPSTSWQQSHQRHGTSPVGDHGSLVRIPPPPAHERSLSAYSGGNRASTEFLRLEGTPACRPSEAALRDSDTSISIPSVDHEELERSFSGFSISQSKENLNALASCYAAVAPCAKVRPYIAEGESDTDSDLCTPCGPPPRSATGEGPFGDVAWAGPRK
KCNQ2 inh = inhibitors of rat KCNQ2 potassium channel | O88943 | AID 2156 | CHO-K1 KCNQ2, FluxOR thallium flux, 20 min; hits give low values | 310,000 tested, 1.1% active | B-score at 10 µM;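 active = fluorescence ratio B-score at most minus 3 library SDs, with starting brightness B-score within 2 library SDs, cut at about -5.5 in these data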
Of the large screens only hits and unclear results are named; the others gave an inactive call. Compounds with a hit are over-represented: about 1.6% of the library has one in this group of screens.

CCOC(=O)CN1C(=O)C(=O)N(Cc2ccccc2F)C1=O	none (no result: KCNQ2 pot)
CCCCn1c(N)c(N(CCOC)C(=O)c2oc3ccc(OCC)cc3c2C)c(=O)[nH]c1=O	none
O=C(Cc1ccc(Cl)cc1)NNC(=O)c1ccco1	none
O=C1NC(=O)/C(=C\c2ccccc2OCc2ccccc2)S1	none
N#Cc1cc([N+](=O)[O-])c(-n2nnc3ccccc32)c([N+](=O)[O-])c1	KCNQ2 inh -5.7
CCOC(=O)C1CCCN(CCc2ccccc2)C1 (stereo not drawn)	none
Cc1[nH]n(-c2ccccc2)c(=O)c1N=Nc1ccccc1O	none
COc1ccccc1OCCNC(=O)c1ccc2c(c1)OCCO2	KCNQ2 pot 6.67
Cc1sc(NC(=O)CN2CCOCC2)c(C(=O)c2ccccc2)c1C	none (no result: KCNQ2 pot)
Cc1cccc(N/C(N)=N/c2nc(C)cc(=O)[nH]2)c1	none (no result: KCNQ2 pot)
CN1CCN(c2ccc(Cl)cc2NC(=O)/C=C/c2cccc(F)c2)CC1	KCNQ2 inh -6.5
O=C(Cc1ccc(Cl)cc1)Nc1ccc(Br)cc1	none
C[N+]1(CC(O)COCC2COc3ccccc3O2)CCOCC1 (stereo not drawn)	none
O=C(N1CCN(c2ccc(F)cc2)CC1)C12CC3CC(CC(C3)C1)C2	none (no result: KCNQ2 pot)
CCOc1ccc2[nH]c(=O)c(C(c3nnnn3Cc3ccco3)N3CCCC(C)C3)cc2c1 (stereo not drawn)	KCNQ2 inh -6.5
CCOC(=O)c1cnc2c(C)cc(C)cc2c1NCCCN1CCOCC1	none (no result: KCNQ2 pot)
COc1cc2[nH]c(=O)n(CCCCCC(=O)N3CCN(c4ccccc4)CC3)c(=O)c2cc1OC	KCNQ2 inh -8.27
COc1cc(/C=N/O)ccc1OCc1ccc(Cl)cc1	none (no result: KCNQ2 pot)
COc1ccc(Cc2nnc(SCC(=O)NC3(C#N)CCCCC3)n2N)cc1	none
Cc1nn(-c2ccccc2)c2c1C(c1ccc(Cl)cc1)N(c1ccccc1)C(=O)N2 (stereo not drawn)	KCNQ2 inh -7.6
Cc1ccc2c(c1)N(Cc1ccc3c(c1)OCO3)C(=O)C(C)O2 (stereo not drawn)	none (no result: KCNQ2 pot)
C=CCOc1c(Br)cc(CNc2ccc(NC(=O)C(C)C)c(OC)c2)cc1OCC	KCNQ2 pot 6.6
CCC1(C)Cc2ccccc2-c2[nH]c(=S)[nH]c(=O)c21 (stereo not drawn)	none
O=C(COc1ccc(Br)cc1)N1CCc2ccccc2C1	KCNQ2 inh -6.5
CC(=O)c1ccc(NC(=O)COC(=O)c2ccccc2Sc2ccccc2C#N)cc1	none
CO/N=C(/COc1ccc(F)cc1)c1ccc(OC)cc1	none (no result: KCNQ2 pot)
Cc1ccc2nccc(C(=O)N3CCCC(N4CCN(c5ccc(F)cc5)CC4)C3)c2c1 (stereo not drawn)	KCNQ2 inh -6.5
Cc1cccc(C)c1N(C(=O)c1ccco1)C(C(=O)NC1CCCC1)c1ccncc1 (stereo not drawn)	none
Cc1ccnc(NC(=O)C(C)N2C(=O)c3ccccc3S2(=O)=O)c1 (stereo not drawn)	none (no result: KCNQ2 pot)
CCN(CC)CCNC(=O)c1cc(-c2ccco2)nc2ccccc12	none
CCn1c(COc2ccc(=O)n(-c3ccccc3)n2)n[nH]c1=S	none
CC1(C)Cc2ccccc2-c2nc(NN)[nH]c(=O)c21	none (no result: KCNQ2 pot)
CCC(=O)N(CCC(Cc1ccccc1)c1ccc2c(c1)OCO2)Cc1ccccc1F (stereo not drawn)	none (no result: KCNQ2 pot)
COC(=O)c1ccccc1NC(=O)CN1CCc2ccccc2C1	KCNQ2 inh -7.8
COc1ccc2c(c1)C1CC(C)(NC(=O)C1S(=O)(=O)c1ccc(F)cc1)O2 (stereo not drawn)	none
O=C(Nc1cccc(-n2cccn2)c1)C1CCCN(Cc2cc3ccccc3[nH]2)C1 (stereo not drawn)	KCNQ2 inh -8.2
O=C(NC1CCCCC1)C1CC=CCC1C(=O)OCC(Cl)=C(Cl)Cl (stereo not drawn)	KCNQ2 inh -5.5
Cc1ccc(S(=O)(=O)N(C)CCCC(=O)Nc2ccc(C)cc2C)cc1	KCNQ2 pot 6.2
COc1ccccc1NC(=O)N1C2CCCC1CC(NC(=O)c1ccccc1)C2 (stereo not drawn)	none
O=C(/C=C/c1ccc(OCc2ccccc2)c(OCc2ccccc2)c1)c1cccnc1	none (no result: KCNQ2 pot)
COc1cc(/C=C(/NC(=O)c2ccccc2)C(=O)Nc2ccc(O)cc2)c([N+](=O)[O-])cc1OC	none
CC(NS(=O)(=O)c1ccc(OCC(=O)NCc2ccccn2)cc1)c1ccccc1 (stereo not drawn)	none (no result: KCNQ2 pot)
Cc1ccc(N(CC(=O)Nc2ccccc2-c2ccccc2)S(=O)(=O)c2ccccc2)cc1	KCNQ2 inh -6.2
CC(NC(=O)C(=O)N1CCCCC1)C(c1cccs1)N1CCN(c2ccccc2)CC1 (stereo not drawn)	none (no result: KCNQ2 pot)
COc1cccc(NC(=O)N(C2CCCCC2)C(C)c2cccs2)c1 (stereo not drawn)	KCNQ2 inh -5.7
COc1ccc(C(CNC(=O)c2ccc3c(c2)C(=O)N(CCC(C)C)C3=O)N2CCOCC2)cc1 (stereo not drawn)	KCNQ2 inh -5.8
COc1nc(OC)nc(Oc2ccc(Cl)cc2[N+](=O)[O-])n1	none (no result: KCNQ2 pot)
O=C(CNC(=O)c1ccc2ccccc2c1)NCc1ccc(F)cc1	none (no result: KCNQ2 pot)
O=C(COC(=O)Cc1ccc(Cl)cc1)Nc1ccc(OC(F)F)cc1	none (no result: KCNQ2 pot)
N#C[C@H]1[C@H](c2ccccc2)[C@](C#N)(C(=O)c2ccccc2)[C@@H]2C=Cc3ccccc3N21	KCNQ2 inh -8.59
Cc1nc2c(c(=O)n1CCC1=CCCCC1)c1nc3ccccc3nc1n2/N=C/c1ccco1	KCNQ2 inh -7.67
COc1ccc(Cc2nc3ccc(C(=O)NC4CCOC4)cc3o2)cc1 (stereo not drawn)	none
O=C(c1sc2ccccc2c1Cl)N1CCN(c2ccccc2F)CC1	none (no result: KCNQ2 pot)
Cc1ccc2nc3c(cc2c1)c(NC(=O)c1ccccn1)nn3CC(C)C	KCNQ2 inh -7.5
O=S(=O)(c1ccc2ncn(O)c2c1)N1CCOCC1	none (no result: KCNQ2 pot)
Fc1cccc(-c2cc3nc4c(c(NCc5ccco5)n3n2)CCCC4)c1	none (no result: KCNQ2 pot)
Cc1ccc(C)c(NC(=O)c2ccccc2C(=O)c2ccccc2)c1	KCNQ2 inh -6.01
CC(=O)N(C(C)=O)n1c(C)nc2sc3c(c2c1=O)CCCC3	none
COc1ccccc1NC(=O)NNC(=O)CCN1CCOCC1	none (no result: KCNQ2 pot)
CCc1cccc(C)c1Nc1nc2ccccc2n2cnnc12	none (no result: KCNQ2 pot)
C=CCn1c(CSCc2ccc(Cl)cc2)nnc1SCC(=O)NCc1ccccc1	KCNQ2 inh -6.55
Cc1cccnc1Nc1nc(-c2ccc(F)cc2)cs1	KCNQ2 inh -7.2
CCOC(=O)CSc1nnc(-c2ccco2)n1-c1ccccc1	none (no result: KCNQ2 pot)
Cc1ccc(-c2nn(CCC(=O)NN3CCOCC3)c(=O)c3ccccc23)cc1	none
COc1ccc(Cc2n[nH]c(=S)n2C)cc1Br	none (no result: KCNQ2 pot)
COCCn1cc(C(=O)N2CCC(C)CC2)c2c3ccccc3n(C)c2c1=O	KCNQ2 inh -5.7
Cc1cc(S(=O)(=O)Nc2noc3ccccc23)ccc1F	none
CCCCCCNc1nc(NCc2ccco2)nc(OCC)n1	KCNQ2 inh -6.1
CC(C)[C@@H](C(=O)N[C@@H](C(=O)O)c1ccccc1)N1C(=O)N2CCc3c([nH]c4ccccc34)[C@@]2(C)C1=O	none (no result: KCNQ2 pot)
CN(CCC#N)C(=O)COC(=O)c1cc(Cl)cc(Cl)c1N	none (no result: KCNQ2 pot)
COc1ccc2oc(C(=O)N3CCN(C(=O)c4ccco4)CC3)c(C)c2c1	none
Cc1ccc(S(=O)(=O)NCc2ccccc2)cc1C(=O)NC1CCC(C)CC1 (stereo not drawn)	none (no result: KCNQ2 pot)
